# Test results published in article PMC12431657, “Discovery and mechanistic insights of dibenzoylmethane as a broad spectrum inhibitor of coronavirus” (PLOS Pathogens, 2025).
# Counter-ions that a name gives are not always drawn. Like-named read-outs stand apart in the source and are kept apart here. In all, about 3,300 compounds went through this assay and about 60 (2%) showed an effect of 50% or more. The sample as a whole holds a higher share of strong results than the screen did. Bridge positions count the residues as written; N and C are the ends. Square brackets hold non-standard residues; d marks the D form. Peptide text beside a SMILES is read from it. * marks the point of attachment. Ileψ(thiazoline)Cys = CC[C@H](C)[C@H](N)C1=N[C@H](C(=O)*)CS1; NMePhe(4-NMe2) = CN[C@@H](Cc1ccc(N(C)C)cc1)C(=O)O; Pip(4-oxo) = O=C1CCN[C@H](C(=O)O)C1; Picolinoyl(3-OH) = O=C(c1ncccc1O)*; Phg = N[C@H](C(=O)O)c1ccccc1; dOrn = NCCC[C@@H](N)C(=O)O; dAbu = CC[C@@H](N)C(=O)O
# Test system: HCoV-OC43
# Parameters: species or system RD; HTS, protection from HCoV-OC43 induced cell death, luminescent cell viability (CellCounting-Lite 2.0), inhibition rate
# Conditions: 24 h post infection, 1 h compound pre-incubation, 10 µM, inhibitor
SMILES,"OC43 Inhibition rate (OC43 Inhibition rate, 24 h) [%]",OC43 Inhibition rate [%]
CC(C)=CCc1c(O)cc(O)c2c(=O)c(-c3ccc(O)cc3)coc12 [Lupiwighteone],,63.3
C[C@H](CCC(=O)NCC(=O)O)[C@H]1CC[C@H]2[C@@H]3CC[C@@H]4C[C@H](O)CC[C@]4(C)[C@H]3C[C@H](O)[C@]12C [Glycodeoxycholic acid (monohydrate)],-0.8,
CC(C)=CCc1cc(-c2coc3cc(O)ccc3c2=O)ccc1O [Neobavaisoflavone],,18.1
O=c1cc(-c2ccc(O)cc2)oc2c([C@@H]3O[C@H](CO)[C@@H](O)[C@H](O)[C@H]3O)c(O)c([C@@H]3OC[C@@H](O)[C@H](O)[C@H]3O)c(O)c12 [Vicenin-1],,-1.7
N[C@@H](Cc1c[nH]cn1)C(=O)O [L-Histidine (hydrochloride hydrate)],2.4,
COc1cc(O)cc2oc(-c3ccc(O)c(O)c3)c(O)c(=O)c12 [Azaleatin],,7.4
CC(C)=CCC12Oc3cc(O)ccc3C1(O)Oc1cc(O)c([C@H]3C=C(C)C[C@@H](c4ccc(O)cc4O)[C@@H]3C(=O)c3ccc(O)cc3O)c(O)c1C2=O (some centres unmarked) [Sanggenon D],,42.1
CC(=O)NCCCC[C@H](N)C(=O)O [Nepsilon-Acetyl-L-lysine],,-0.2
O=C(c1ccccc1)c1ccccc1 [Benzophenone],,-0.1
NCC(O)c1ccccc1 (centres unmarked) [2-Amino-1-phenylethanol],,0
O=c1cc(-c2ccccc2)oc2c1ccc1ccccc12 [Alpha-Naphthoflavone],,65.1
CCCCCCCC/C=C\CCCCCCCCCCCCCC(=O)O [Nervonic acid],,-2.1
CC(C)[C@@H]1NC(=O)CNC(=O)[C@H](C)NC(=O)[C@H](Cc2c[nH]c3ccccc23)NC(=O)[C@H](C)NC1=O [Segetalin B] (cyclo(AGVAW)),,-0.5
CCC(C)(C)C(=O)O[C@H]1C[C@@H](C)C=C2C=C[C@H](C)[C@H](CC[C@@H](O)C[C@@H](O)CC(=O)O)[C@H]21 [Simvastatin acid (ammonium)],,5
C[C@]12CC[C@@H](O)C[C@H]1CC[C@@H]1[C@@H]2[C@@H](O)C[C@@]2(C)[C@H]1CC[C@]2(O)C(=O)CO [Tetrahydrocortisol],,-0.2
O=c1cc(-c2ccccc2)oc2ccccc12 [Flavone],,0.3

SMILES,"OC43 Inhibition rate (OC43 Inhibition rate, 24 h) [%]",OC43 Inhibition rate [%]
CC(C)=CCc1c(-c2ccc(O)cc2O)oc2c3c(cc(O)c2c1=O)OC(C)(C)C=C3 [Morusin],,5.8
"Cn1cc(C(=O)O)ccc1=O [1-Methyl-6-oxo-1,6-dihydropyridine-3-carboxylic acid]",,0.2
COc1ccc([C@H]2OC[C@H]3[C@@H]2CO[C@@H]3c2ccc(OC)c(OC)c2)cc1OC [Pinoresinol dimethyl ether],1.1,
O=C(O)c1ccccc1 [Benzoic acid],,-0.2
C[C@H]1[C@H](C)CC[C@]2(C)CC[C@]3(C)C(=CC[C@@H]4[C@@]5(C)CC[C@@H](O)[C@](C)(C(=O)O)[C@@H]5CC[C@]43C)[C@H]12 [β-Boswellic acid],,-0.2
CC(=O)O[C@@H]1CC[C@@]2(C)[C@@H](CC[C@]3(C)[C@@H]2CC=C2[C@@H]4[C@@H](C)[C@H](C)CC[C@]4(C)CC[C@]23C)[C@@]1(C)C(=O)O [3-Acetyl-beta-boswellic acid],,66.7
COC(=O)C1=CO[C@@H](O[C@@H]2O[C@H](CO)[C@@H](O)[C@H](O)[C@H]2O)[C@@H]2[C@@]3(C)O[C@H]3[C@@H](O)[C@]12O [Sesamoside],,-1.2
O=c1c(-c2ccc(O)cc2)coc2cc(O)cc(O)c12 [Genistein],,6.8
CCC/C=C\C=C\CCCCCCCCCO [Bombykol],,1.1
"O=c1cc(-c2ccccc2)oc2c(O)c(O)ccc12 [7,8-Dihydroxyflavone]",,0.2
CC[C@H]1NC(=O)[C@@H](NC(=O)c2ncccc2O)[C@@H](C)OC(=O)[C@H](c2ccccc2)NC(=O)[C@@H]2CC(=O)CCN2C(=O)[C@H](Cc2ccc(N(C)C)cc2)N(C)C(=O)[C@@H]2CCCN2C1=O [Pristinamycin IA] ({Picolinoyl(3-OH)}-T[dAbu]P[NMePhe(4-NMe2)][Pip(4-oxo)][Phg]; ester 1-C),,1.7
OC[C@H]1O[C@@H](Oc2cc(/C=C/c3cc(O)cc(O)c3)ccc2O)[C@H](O)[C@@H](O)[C@@H]1O [Piceatannol 3'-O-glucoside],,2
CN[C@@H](C)[C@H]1[C@H](O)C[C@@]2(C)[C@@H]3CC[C@H]4C(C)(C)[C@@H](NC)CC[C@@]45C[C@@]35CC[C@]12C [Cyclovirobuxine D],,109.3
COc1cc2c(cc1OC)-c1cc3ccc4c(c3c(=O)n1CC2)OCO4 [8-Oxoepiberberine],,10.1
CC[C@H](C)[C@H](N)C1=N[C@H](C(=O)N[C@@H](CC(C)C)C(=O)N[C@H](CCC(=O)O)C(=O)N[C@H](C(=O)N[C@H]2CCCCNC(=O)[C@H](CC(N)=O)NC(=O)[C@@H](CC(=O)O)NC(=O)[C@H](Cc3cnc[nH]3)NC(=O)[C@@H](Cc3ccccc3)NC(=O)[C@H]([C@@H](C)CC)NC(=O)[C@@H](CCCN)NC2=O)[C@@H](C)CC)CS1 [Bacitracin] ({Ileψ(thiazoline)Cys}-L[dE]IK[dOrn]I[dF]H[dD]N; lactam 4-C),,-0.3
CC(C)=CCc1c(O)ccc(-c2coc3cc(O)cc(O)c3c2=O)c1O [Licoisoflavone A],,59.7
